Max response and outcome data for 14 compounds are collected here from PubChem BioAssay (NCATS).

SMILES strings stand for the structures. Results filed as inconclusive are left out. A number with no mark means an inactive call. Active and inactive are the calls of the source. Calls follow the shape of the dose curve; as a rule, active = well fitted inhibition curve with a large enough effect; inconclusive = small, poorly fitted or top-dose-only effect; inactive = flat fitted curve, though single readings scatter.
% is scaled to controls: 0 for no effect and ±100 for the full control effect.

The test system of the experiment is NIH3T3. Briefly: Cytotoxic Profiling of Annotated Libraries Using Quantitative High-Throughput Screening (AID 1296008). Also: nearly all actives have a fitted effect of over 60% in size. To be noted: Five cell lines viability, CellTiter-Glo ATP luminescence, 48-72 h; max response: stronger effect = lower value. Summed up: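 Cytotoxicity was measured as CellTiter-Glo ATP luminescence, read after 10 min at room temperature. Compound treatment of the cells lasted 48 or 72 hr at 37 degrees Celsius in a qHTS format.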
On the technique in general: ATP-based viability assays read luminescence as a measure of living cells.
Regarding `O=C(NCCCCN1CCN(c2cccc(Cl)c2Cl)CC1)c1cc2ccccc2s1`, the max response was -29.5%.
In the case of `C/C=C/[C@@H]1C=C[C@@H]2C[C@H](C)CC[C@H]2[C@]1(C)/C(O)=C1/C(=O)[C@@H](CO)N(C)C1=O`, the outcome was inactive.
As to `CNc1nc(NCc2ccc(NS(C)(=O)=O)cc2Cl)cc(-c2ccccn2)n1`, the max response was -15.9%.
On the same count and under the same terms, the figure for `N#CC(CCCN1CCN(/N=C/c2cccnc2)CC1)(c1ccccc1)c1ccccc1` is -25.1%.
Same read-out and setting: the figure for `CCc1cc2c(cc1CC)CC(NCC(O)c1ccc(O)c3[nH]c(=O)ccc13)C2` (centres undefined) is 2.82%.
Still for that read-out and setting: the figure for `CC(=O)OC1C(OC(=O)c2ccccc2)C2C(=C(C)CCC2(C)C)C23CCC(C)(C2)C(=O)CC13` (centres undefined) is -18.4%.
On to `CCCc1cc(C)n(C)c(=O)c1CN(C)C(=O)c1cc(-c2ccc(N3CCN(C(C)C)CC3)nc2)cc2c1cnn2C(C)C`, for which the compound was classed as inactive.
Same read-out and setting: the entry for `COC(=O)c1cc(Br)cnc1N1CCC(NC2CCCCC2)C(O)C1` (centres undefined) is “inactive”.
With `Cc1ccc(C2(C(=O)N3CCC(n4nc(-c5ccccc5)oc4=O)CC3)CC2)cc1`, the max response was -1.74%.
`Cc1c(C2=CCN(C(=O)N(C)C(C)C)CC2)nnn1-c1cccnc1F`: the max response is -3.1%.
Same read-out and setting: the figure for `NC(N)=NC(=O)c1cnn(-c2cccc3ncccc23)c1C1CC1` is -11.3%; for `CC1(C)OC[C@H](NC(=O)Nc2ccc(Br)cc2Br)[C@H](c2ccccc2)O1` it is 0.948%; for `O=C(Nc1ccccc1)c1ccc(Nc2nnc(-c3ccc(O)cc3)c3ccccc23)cc1` it is -26.5%.
On the same count and under the same terms, the figure for `CCCc1ccc(OCC(=O)N(Cc2nc(-c3cccnc3)no2)C(C)C)cc1` is -9.24%.
